Data as given in article PMC5700166.

Key:
Assay in all cases: protein-binding microarray (PBM); PBM: ~300 nM protein, 6 mM HEPES pH 7.8, 80 mM KCl, 0.5 mM EDTA, 0.5 mM EGTA, 6% glycerol, 35 ng/ul poly-dIdC, 1% milk, 1 h, room temperature; Ap Aiptasia and Nv Nematostella (sea anemones) / Co Capsaspora / Aq Amphimedon (sponge) / Dm Drosophila / Hu human; RHD is the Rel homology domain; high values mean tight binding
Conditions in all cases: dsDNA, one strand shown
GST-Ap-NF-kB RHD = molecular target: T1, GST-Ap-NF-kB RHD (Exaiptasia pallida (Aiptasia), UniProt A0A913YAJ5 2-422)
T1 sequence: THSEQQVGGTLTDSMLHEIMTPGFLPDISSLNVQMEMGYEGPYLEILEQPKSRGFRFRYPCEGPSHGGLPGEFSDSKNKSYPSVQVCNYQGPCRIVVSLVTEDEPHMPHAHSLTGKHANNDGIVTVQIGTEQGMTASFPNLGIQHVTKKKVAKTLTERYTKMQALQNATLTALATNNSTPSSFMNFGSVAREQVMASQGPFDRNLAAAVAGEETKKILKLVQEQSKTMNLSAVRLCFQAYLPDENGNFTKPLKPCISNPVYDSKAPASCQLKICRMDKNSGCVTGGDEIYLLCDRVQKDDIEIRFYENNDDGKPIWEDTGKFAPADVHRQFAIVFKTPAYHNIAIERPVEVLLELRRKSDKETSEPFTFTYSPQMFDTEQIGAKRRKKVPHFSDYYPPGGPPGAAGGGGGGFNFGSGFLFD

[1] = molecular target: T2, GST-Nv-NF-kB (Cys allele) (Nematostella vectensis, UniProt E5G601 2-411)
T2 sequence: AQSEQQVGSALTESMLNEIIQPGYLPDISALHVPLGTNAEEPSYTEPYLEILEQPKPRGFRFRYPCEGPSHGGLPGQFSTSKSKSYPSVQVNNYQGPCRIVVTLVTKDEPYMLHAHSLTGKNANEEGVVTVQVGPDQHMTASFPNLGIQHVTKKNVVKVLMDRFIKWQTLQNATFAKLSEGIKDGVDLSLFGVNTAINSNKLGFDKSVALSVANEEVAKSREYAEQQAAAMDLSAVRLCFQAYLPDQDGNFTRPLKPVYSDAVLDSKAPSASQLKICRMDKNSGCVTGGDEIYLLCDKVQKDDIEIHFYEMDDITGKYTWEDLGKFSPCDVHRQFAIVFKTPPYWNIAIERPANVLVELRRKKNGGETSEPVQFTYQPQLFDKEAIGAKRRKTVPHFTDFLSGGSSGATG

GST-Co-NF-kB = molecular target: T3, GST-Co-NF-kB (Capsaspora owczarzaki, UniProt F1ARL5 200-546)
T3 sequence: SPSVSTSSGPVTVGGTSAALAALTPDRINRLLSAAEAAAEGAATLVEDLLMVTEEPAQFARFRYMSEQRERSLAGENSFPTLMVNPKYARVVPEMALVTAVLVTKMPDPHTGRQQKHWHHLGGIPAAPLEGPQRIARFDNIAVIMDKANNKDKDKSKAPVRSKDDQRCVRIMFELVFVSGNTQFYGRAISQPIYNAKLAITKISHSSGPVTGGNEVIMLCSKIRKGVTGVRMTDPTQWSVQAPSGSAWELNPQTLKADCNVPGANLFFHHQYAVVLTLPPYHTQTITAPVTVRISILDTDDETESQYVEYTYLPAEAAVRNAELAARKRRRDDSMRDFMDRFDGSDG

GST-Dm-Relish = molecular target: T4, GST-Dm-Relish (Drosophila melanogaster, UniProt Q94527 99-473)
T4 sequence: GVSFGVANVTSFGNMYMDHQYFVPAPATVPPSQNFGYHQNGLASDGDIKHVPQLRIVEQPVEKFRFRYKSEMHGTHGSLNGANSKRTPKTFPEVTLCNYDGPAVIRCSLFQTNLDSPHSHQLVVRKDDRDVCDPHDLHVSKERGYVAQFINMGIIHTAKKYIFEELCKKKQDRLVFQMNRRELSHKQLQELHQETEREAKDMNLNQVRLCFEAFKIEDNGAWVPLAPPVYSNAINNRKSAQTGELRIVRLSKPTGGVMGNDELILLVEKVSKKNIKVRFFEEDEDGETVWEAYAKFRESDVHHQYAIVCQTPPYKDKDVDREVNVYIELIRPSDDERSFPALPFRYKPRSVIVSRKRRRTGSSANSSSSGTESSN

GST-Aq-NF-kB = molecular target: T5, GST-Aq-NF-kB (Amphimedon queenslandica, UniProt A9Y5G7 2-389)
T5 sequence: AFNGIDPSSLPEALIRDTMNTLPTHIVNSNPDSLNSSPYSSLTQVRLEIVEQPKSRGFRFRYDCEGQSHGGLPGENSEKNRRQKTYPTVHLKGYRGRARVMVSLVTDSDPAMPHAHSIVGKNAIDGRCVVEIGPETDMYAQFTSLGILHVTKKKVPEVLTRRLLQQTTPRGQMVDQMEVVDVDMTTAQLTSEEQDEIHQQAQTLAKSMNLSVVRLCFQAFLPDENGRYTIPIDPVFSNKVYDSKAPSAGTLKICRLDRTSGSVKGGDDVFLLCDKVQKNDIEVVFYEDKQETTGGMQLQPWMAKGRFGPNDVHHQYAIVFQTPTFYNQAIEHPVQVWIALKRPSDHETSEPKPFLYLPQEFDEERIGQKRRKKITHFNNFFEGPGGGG

Sequence	binding signal (GST-Ap-NF-kB RHD)	binding signal [1]	binding signal (GST-Co-NF-kB)	binding signal (GST-Dm-Relish)	binding signal (GST-Aq-NF-kB)
CCGATTAACATCAGGGGTATAACTGATGTTAATCGGGTCTTGATTCGCTTGACGCTGCTG	1.94 z-score	1.77 z-score	3.43 z-score	1.06 z-score	2.25 z-score
CCGATTAACATCAGGATATTCCCTGATGTTAATCGGGTCTTGATTCGCTTGACGCTGCTG	4.67 z-score	5.16 z-score	3.51 z-score	3.37 z-score	6.63 z-score
CCGATTAACATCAGGGAATGTACTGATGTTAATCGGGTCTTGATTCGCTTGACGCTGCTG	2.21 z-score	3.28 z-score	2.29 z-score	7.08 z-score	4.86 z-score
CCGATTAACATCAAGGTAATCCCTGATGTTAATCGGGTCTTGATTCGCTTGACGCTGCTG	4.1 z-score	2.08 z-score	1.06 z-score	5.22 z-score	3.95 z-score
CCGATTAACATCACGAGTTTCCCTGATGTTAATCGGGTCTTGATTCGCTTGACGCTGCTG	3.04 z-score	4.31 z-score	3.63 z-score	1.16 z-score	3.88 z-score
CCGATTAACATCAAATTCCCTCGTGATGTTAATCGGGTCTTGATTCGCTTGACGCTGCTG	3.11 z-score	4.96 z-score	2.32 z-score	3.26 z-score	4.09 z-score
CCGATTAACATCAGGGAATCCACTGATGTTAATCGGGTCTTGATTCGCTTGACGCTGCTG	3.05 z-score	3.31 z-score	2.25 z-score	7.85 z-score	5.29 z-score
CCGATTAACATCAGGGAATATAATGATGTTAATCGGGTCTTGATTCGCTTGACGCTGCTG	3.2 z-score	3.59 z-score	3.13 z-score	1.66 z-score	3.14 z-score
CCGATTAACATCAGGGGCGCCCCTGATGTTAATCGGGTCTTGATTCGCTTGACGCTGCTG	7.03 z-score	5.37 z-score	3 z-score	6.07 z-score	8.59 z-score
CCGATTAACATCAAAACAATCCCTGATGTTAATCGGGTCTTGATTCGCTTGACGCTGCTG	2.49 z-score	3.19 z-score	1.41 z-score	2.25 z-score	4.66 z-score
CCGATTAACATCACCTTCCCCCCTGATGTTAATCGGGTCTTGATTCGCTTGACGCTGCTG	4.15 z-score	4.07 z-score	7.1 z-score	3.79 z-score	4.32 z-score
CCGATTAACATCAGGGGTTTTGATGATGTTAATCGGGTCTTGATTCGCTTGACGCTGCTG	3.81 z-score	3.46 z-score	1.34 z-score	5.6 z-score	3.25 z-score
CCGATTAACATCAGGGGTTTCACTGATGTTAATCGGGTCTTGATTCGCTTGACGCTGCTG	3.56 z-score	3.24 z-score	2.93 z-score	7.34 z-score	4.84 z-score
CCGATTAACATCAGGGGGTAAAATGATGTTAATCGGGTCTTGATTCGCTTGACGCTGCTG	4.43 z-score	4.2 z-score	8.57 z-score	3.24 z-score	4.16 z-score
